Measurements as given in PubChem BioAssay AID1345083 (National Center for Advancing Translational Sciences (NCATS), 2018).
The campaign covered roughly 94,000 compounds. About 6,200 (6.6%) were called active. Another 31% or so got no clear call; they are omitted. The call rests on the fitted dose curve; in most records, active means well fitted inhibition curve with a large enough effect; inconclusive means small, poorly fitted or top-dose-only effect; inactive means flat fitted curve, though single readings scatter. Shown is part of a subset that was picked to be rich in actives. Where a call stands in place of a potency, no number is given.

Assay: Cytotoxic Profiling in HEK 293 Cell Line of Diverse Libraries Using Quantitative High-Throughput Screening; further: nearly all actives have a fitted effect of over 60% in size
Details: HEK 293 viability, ATP luminescence (CellTiter-Glo), 48-72 h; series mostly up to 115 µM
Summary of the method: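 qHTS cytotoxicity; HEK 293, 250 cells/well; compound pinned; 48 or 72 hr, 37 degree Celsius, 5% CO2, 95% humidity; CellTiter-Glo, 10 min RT; luminescence (ATP).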
Potency means the concentration at half of the fitted maximal effect.

Row | Compound | Potency
1 | Cc1nn(-c2ccccc2)c2c1C(C(C)C)N(C1CN(C(=O)c3ccccc3Cl)C1)C2=O (stereo not drawn) | inactive
2 | COc1ccc(-c2ccccc2CN)cc1 | inactive
3 | Cc1noc(C)c1[S+](=O)([O-])N1CC(Oc2ccc(F)c(F)c2)C1 | inactive
4 | CNC(=O)[C@@H]1CN(C(=O)c2cnc(C)cn2)C[C@H]1COC | inactive
5 | Cc1nn2c(c1-c1ccnn1C(C)C)N(CC1CCOCC1)CCC2 | 44.7 µM (active)
6 | O=[S+]([O-])(c1cccs1)N1CCN(c2nccc(Nc3ccccc3F)n2)CC1 | 35.5 µM (active)
7 | Cc1cccc(OCCc2noc(C3CCCN(Cc4ccccc4C#N)C3)n2)c1 (stereo not drawn) | 89.1 µM (active)
8 | COc1cccc(CC(=O)NCCC2CCN(C(=O)Nc3ccc(C)cc3)CC2)c1 | inactive
9 | O=C1CCN(C(=O)c2nccc3ccccc23)CCOCCN1 | inactive
10 | COc1ccc(C(=O)N2CCc3n[nH]c(=O)n3CC2)cc1F | inactive
11 | Cc1ccc(Cl)cc1NC(=O)CN1C(=O)NC(c2ccc(Cl)cc2)C2=C1COC2=O (stereo not drawn) | 12.6 µM (active)
12 | COCc1cc(CN2C[C@H](NC(=O)CO)[C@@H](C3CC3)C2)ccc1OC | inactive
13 | Cc1noc(C)c1[S+](=O)([O-])N1CCn2c(nnc2-c2ccccc2)C1 | inactive
14 | Cc1ccccc1C(=O)N1C(C(=O)NCC2CCCO2)COC12CCN(C(=O)c1cccs1)CC2 (stereo not drawn) | inactive
15 | CCCNC(=O)C(NC(=O)c1cccc(C)c1)C1CCN(C(=O)CCc2ccccc2)CC1 (stereo not drawn) | inactive
16 | O=C(CC1CCCCC1)Nc1ccc(-c2nnc3n2CCCC3)cc1 | inactive
17 | CCS(=O)(=O)N1CC(F)(F)C[C@H]1c1nc(C2CC2)no1 | inactive
18 | CN(C)C(=O)c1n[nH]c2c1CN(C(=O)c1ccccc1Br)CC2 | inactive
19 | Cn1nc(-c2nncn2CC2CC2)c2c1CCN(C(=O)CC1CCCC1)C2 | inactive
20 | COc1ccc(CNC(=O)[C@@H]2Cc3cn(Cc4ccncc4)c4cccc(c34)[C@H](CC(C)C)N2)cc1 | 39.8 µM (active)
21 | C[C@H]1[C@@H]2[C@@H](O)C([C@H](C)C(=O)NCCN3CCOCC3)CC[C@@]2(C)CC[C@@H]1NC(=O)c1ccccc1 (stereo partly drawn) | inactive
22 | CC(=O)N1CCCN(C(=O)c2cnc3c(c2)N(C(=O)Cc2ccc(C(C)C)cc2)CCC3)CC1 | inactive
23 | O=C(c1ccc(C(F)(F)F)cc1)N1CCC2(C1)C(=NC1CCCC1)NC(=O)N2c1cccnc1 (stereo not drawn) | inactive
24 | O=C(C1NCCc2[nH]cnc21)N1CCc2nnc(-c3ccccc3)n2CC1 (stereo not drawn) | inactive

Row | Compound | Potency
25 | O=C(NC1CCCN(CCn2nc3n(c2=O)CCCC3)C1)c1ccc(F)cc1 (stereo not drawn) | inactive
26 | CC(C)C1=NOC2(CCN(C(=O)c3ccccc3F)C2)C1 (stereo not drawn) | inactive
27 | COc1cccc(CC(=O)N2CCC(CC3CC3)(NC(=O)c3ccccc3)CC2)c1 | inactive
28 | O=C(NC1CC1)c1ccc(N2CC3CC(C2)[C@H]2CCCC(=O)N2C3)nc1 (stereo partly drawn) | inactive
29 | NC(=O)[C@H](CCC(=O)O)NC(=O)[C@@]1(O)C[C@@H](O)[C@H](O)[C@@H](NS(=O)(=O)c2cccc(C(F)(F)F)c2)C1 | inactive
30 | Cc1nn(-c2ccccc2)c(C)c1CN1CCCC12Cc1ccccc1CNC2=O (stereo not drawn) | inactive
31 | CC(C)Cc1cc(CNc2nc(C(C)(C)C)nc3c2cnn3C)no1 | 35.5 µM (active)
32 | Cn1c(=O)[nH]cc(CC(=O)N2CCn3nc(Cc4ccccc4)cc3C2)c1=O | inactive
33 | COc1cccc(CC(=O)N[C@@H]2C[C@H](Cn3cc(C4CC4)nn3)[C@@H](O)[C@H]2O)c1 | inactive
34 | Fc1ccccc1-c1n[nH]c2c1CN(Cc1cccc3c1OCO3)CC2 | 44.7 µM (active)
35 | c1ccc(CO[C@@H]2CO[C@H]3[C@@H]2OC[C@@H]3n2nnnc2SCc2ccco2)cc1 | 89.1 µM (active)
36 | CC(C)CN1CC2(CCN(C(=O)c3conc3-c3ccccc3)CC2)CC1=O | inactive
37 | COc1ccc(Nc2ccnc(N3CCCC(C(=O)NCc4ccc(C(F)(F)F)cc4)C3)n2)cc1 (stereo not drawn) | 20 µM (active)
38 | O=C(N[C@@H]1CN(C(=O)c2ccc3nc[nH]c3c2)CC[C@@H]1CO)C1CC1 | inactive
39 | CCNC(=O)[C@@H]1C[C@H](n2cc(CN(C)C(=O)OC)nn2)CN1 | inactive
40 | Cc1cc(C(=O)N2C[C@@H](COCC(N)=O)[C@H](c3ccncc3)C2)c(C)o1 | inactive
41 | CCOCCOC1CCN(C(=O)NCc2ccc(C)cc2)CC1 | inactive
42 | CCN(C(=O)CCC(=O)N1CCc2c(c(-c3nncn3CC)nn2C)C1)c1ccccc1 | inactive
43 | COC(=O)N1CCCC(C(=O)N2CCC3(CC2)CC(=O)Nc2ccccc2O3)C1 (stereo not drawn) | inactive
44 | O=C(c1nc(-c2cccnc2)c2cnccn12)N1CCN(c2ncccn2)CC1 | inactive
45 | O=C(CCC1CCN(C(=O)c2ccccc2F)CC1)Nc1cccc(Cl)c1 | 12.6 µM (active)
46 | CN1c2cc(C(=O)N3CCC(C(N)=O)CC3)ccc2C(=O)N2CCCCC21 (stereo not drawn) | inactive
47 | CCNC(=O)c1cccnc1OC1CCN(C(=O)CC2CCCC2)C1 (stereo not drawn) | inactive
48 | C=CCNC(=O)N1CC[C@@H](CC(=O)O)[C@@H](CC2=NCCc3ccc(C)cc32)C1 | inactive

Row | Compound | Potency
49 | CCNC(=O)N1CCC(n2c(C)cnc2C2CCC2)CC1 | inactive
50 | Cc1nsc(NC(=O)N2CCC(C(=O)N3CCCC3)CC2)n1 | inactive
51 | COc1ccc(C(=O)NCCC2CCN(C(=O)Nc3cc(F)ccc3F)CC2)cc1 | inactive
52 | COc1ccccc1Nc1ccnc(N2CCN(C(=O)c3ccc(C(F)(F)F)cc3)CC2)n1 | 39.8 µM (active)
53 | O=C(O)C[C@@H]1CCN(S(=O)(=O)c2ccccc2)C[C@@H]1CC1=NCCc2cc(F)ccc21 | inactive
54 | CN(C)c1cccc(-c2cnc(Nc3ccc(N4CCOCC4)cc3)c3c2CCO3)c1 | 22.4 µM (active)
55 | Cc1ccc(-c2ccc3nnc(CNC(=O)c4ccncc4)n3n2)cc1C | inactive
56 | COC(=O)c1cccc2nc([C@H]3CCN(Cc4ccccc4)C3)oc12 | 79.4 µM (active)
57 | COCCN1C(=O)c2ccccc2C(C(=O)NC2CC2)C12CCCCC2 (stereo not drawn) | inactive
58 | CSc1cccc(NC(=O)N[C@H]2C[C@@H](C(=O)N[C@@H](CCCNC(=O)CC(C)(C)C)C(N)=O)N(C(=O)CC(C)(C)C)C2)c1 | inactive
59 | COc1ccc(CC(=O)NC2CCCc3c2[nH]c2ccccc32)cc1 (stereo not drawn) | 35.5 µM (active)
60 | CC1(C(=O)O)CCN(C(=O)C2CCCC2)CC1 | inactive
61 | CCN1CC2(CCN(C(=O)[C@H]3Cc4ccccc4CN3)CC2)CC1=O | inactive
62 | O=C(NCCC1CCN(C(=O)Nc2cc(F)ccc2F)CC1)c1cc(F)ccc1F | inactive
63 | COc1ccc(-n2nc(C3CCN(Cc4ccccn4)CC3)[nH]c2=O)cc1 | 12.6 µM (active)
64 | CC(=O)N1Cc2ccccc2CC2(CCCCN2C)C1 (stereo not drawn) | inactive
65 | COCCc1noc(CC2CCOC3(CCN(C(=O)C4CCCC4)CC3)C2)n1 (stereo not drawn) | inactive
66 | O=C(CCCc1ccccc1)NCCC1CCN(C(=O)Nc2cc(F)cc(F)c2)CC1 | inactive
67 | CC(=O)N1CCc2[nH]cnc2C12CCN(C(=O)c1ccc(=O)[nH]c1)CC2 | inactive
68 | Cc1ccc(S(=O)(=O)N2CCCC(CCC(=O)N(C)C)C2)cc1 (stereo not drawn) | inactive
69 | Cc1cc2nc3n(c(=O)c2n1CC(=O)Nc1cc(F)cc(F)c1)CCCC3 | inactive
70 | O=C(c1ccc2c(c1)OCO2)N1CCC2(C1)C(=O)Nc1ccccc12 (stereo not drawn) | inactive
71 | CNC(=O)[C@@H](Cc1ccccc1)N1CCC[C@H]1C(=O)N1CCC1 | inactive
72 | Cc1ccccc1CN1Cc2nc(NCc3ccncc3)ccc2OCC1=O | 89.1 µM (active)

Row | Compound | Potency
73 | Cc1noc(C)c1[S+](=O)([O-])N1CCCC(c2nnc3n2C(C(=O)O)CC3)C1 (stereo not drawn) | inactive
74 | CCOC(=O)C1CC1CN1CCCC12Cc1ccccc1CNC2=O (stereo not drawn) | inactive
75 | CC/C=C(\C)CN1CCC2(CC1)Cc1ccccc1CNC2=O | inactive
76 | O=C(c1cccnc1)N1CCC(Nc2cccnc2)C1 (stereo not drawn) | inactive
77 | O=C(NCc1ccncc1)C1CCN(C(=O)N2CC3CC(C2)[C@H]2CCCC(=O)N2C3)CC1 (stereo partly drawn) | inactive
78 | Cc1ccc(OCc2nc(C3CCN(C(=O)c4noc(C)c4CN4CCCCC4)CC3)no2)cc1 | 31.6 µM (active)
79 | CC(C)CN1CCOC[C@H](Oc2ccc(S(C)(=O)=O)cc2)C1 | inactive
80 | O=C1Nc2cnccc2C2(CCN(C(=O)c3ccccc3F)C2)O1 (stereo not drawn) | inactive
81 | CC(C)n1c(C2CCN(C(=O)Cc3cccc(F)c3)CC2)nn(C)c1=O | inactive
82 | COc1cccc(CN2Cc3nc(Nc4cccc(F)c4)ccc3OCC2=O)c1 | 89.1 µM (active)
83 | Cc1ccc(CN2C(=O)[C@@H]3C[C@@H](O)CN3C3(CN(Cc4ccccn4)C3)C2=O)o1 | inactive
84 | COc1ccc2[nH]cc(CCNC(=O)C3CCCN(Cc4ccncc4)CCC(=O)NCC3)c2c1 (stereo not drawn) | inactive
85 | C=CCNC(=O)C[C@@H]1CCN(C(=O)c2cccnc2)C[C@@H]1CC | inactive
86 | CN(CC1(C)CCOCC1)S(=O)(=O)C1CC1 | inactive
87 | CC1(C)[C@H](Cc2cc(-c3ccccc3)on2)C[C@@H]1NS(C)(=O)=O | 89.1 µM (active)
88 | COCCNC(=O)C1CCCN(Cc2cccc(-c3cccs3)c2)C1 (stereo not drawn) | inactive
89 | COc1ccc(CC2CCOC3(CCN(C(=O)NCC(C)C)CC3)C2)cc1 (stereo not drawn) | 39.8 µM (active)
90 | Cc1ccc(CC(=O)N2CCC(Cc3nc(-c4cnccn4)no3)CC2)cc1 | inactive
91 | O=C(c1ccccc1F)N1CCC2(CC1)C(=O)Nc1ccccc12 | inactive
92 | CC1(C(=O)N2CCc3ccccc3C2)CCOCC1 | inactive
93 | O=C(C1C2C(=O)N(C3CCCCCC3)C[C@@]23C=C[C@@H]1O3)N1CCS(=O)(=O)CC1 (stereo partly drawn) | inactive
